Assay outcomes from PubChem BioAssay.
UHRF1 MBD2 ctr: UHRF1 methylated DNA binding inhibitors, primary screen, counter-screen for MBD2 inhibitor project, biochemical, TR-FRET, human UHRF1, single concentration; E3 ubiquitin-protein ligase UHRF1 (Homo sapiens), Q96T88; UHRF1 binding to methylated oligo; inhibition, % at 4.4 µM; hit rate 0.75% among 370,000; AID 687016, 2013;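 also: UHRF1 SRA domain binding a hemimethylated CpG hairpin DNA probe; 0% = median of test compound wells and 100% = reference inhibitor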
ABHD5-PLIN5 inh: ABHD5-PLIN5 interaction inhibitors, primary screen, cell lysate, split luciferase complementation, luminescence | Split G. princeps luciferase complementation, 4 h | hit rate 0.78% among 360,000 | inhibition, % at 4 µM | AID 602281, 2012;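 active = inhibition above the mean inhibition across every tested compound plus 3 SD, cut at about 22% in these data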;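 also: 0% = DMSO only wells and the 100% control is not disclosed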
PRMT1 inh: PRMT1 methyltransferase inhibitors, primary screen, biochemical, fluorescence polarization; Protein arginine N-methyltransferase 1 (Homo sapiens), Q99873; recombinant PRMT1, activity-based probe fluorescence polarization; inhibition, % at 2.79 µM; hit rate 1.3% among 370,000;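 active = inhibition above about 21% made by adding two undisclosed values, limit read from the data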
rCAG binder: binders of r(CAG) RNA repeats, primary screen, biochemical, fluorescence. r(CAG) RNA repeat, TO-PRO-1 dye displacement fluorescence. inhibition, % at 3 µM. hit rate 1.3% among 370,000. AID 651821, 2012;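 active = inhibition above the plate cutoff, the mean of all test compounds on that plate plus 3 SD, cut at about 35% in these data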;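 also: 0% = DMSO alone and 100% = 100 µM mitoxantrone as full dye displacement; higher means more dye released from RNA so lower well fluorescence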
MBD2 DNA inh: inhibitors of MBD2 binding to methylated DNA, primary screen, biochemical, TR-FRET, DNA-binding domain, human | Methyl-CpG-binding domain protein 2 (Homo sapiens), Q9UBB5 | MBD2 binding to methylated oligonucleotide | inhibition, % at 4.4 µM | hit rate 0.31% among 370,000 | AID 686964, 2013; in the data active = inhibition above about 13%
Target sequence (Q9UBB5 whole entry, looked up, the tested form may be a part): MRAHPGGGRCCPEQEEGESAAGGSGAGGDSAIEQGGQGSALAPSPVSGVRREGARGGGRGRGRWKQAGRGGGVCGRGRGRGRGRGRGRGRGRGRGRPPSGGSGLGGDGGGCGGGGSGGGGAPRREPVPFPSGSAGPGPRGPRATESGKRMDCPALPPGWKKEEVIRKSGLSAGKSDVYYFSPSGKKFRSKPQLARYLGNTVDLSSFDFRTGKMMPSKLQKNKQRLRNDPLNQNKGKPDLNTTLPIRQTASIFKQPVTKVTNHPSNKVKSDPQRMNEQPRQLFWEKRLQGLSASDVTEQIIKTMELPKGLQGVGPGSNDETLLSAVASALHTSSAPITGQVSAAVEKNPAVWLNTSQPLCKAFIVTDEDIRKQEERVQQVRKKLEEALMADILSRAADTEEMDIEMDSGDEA
LEDGF integ inh: blockers of LEDGF/p75-dependent integrase strand transfer – biochemical, TR-FRET, high throughput, primary screen | TR-FRET IN-LEDGF/p75 DNA integration, Eu/Cy5 | HIV-1 integrase (with human LEDGF/p75) | inhibition, % at 3.7 µM | hit rate 0.64% among 370,000;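 active = inhibition above the screen-wide mean plus 3 SD, cut at about 13% in these data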;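 also: signal is the Cy5 over europium emission ratio at 671 and 618 nm; 0% = plate median of compound wells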
rCAG bind conf: small molecules binding CAG repeat RNA – biochemical, fluorescence, confirmation | AID 652065, 2013 | r(CAG) RNA repeat, TO-PRO-1 dye displacement fluorescence | hit rate 70% among 4,300 | inhibition, % at 3 µM | shares compounds with rCAG binder;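 active = inhibition above a per-plate cutoff, the mean inhibition of sample wells plus 3 SD, cut at about 35% in these data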;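 also: loss of TO-PRO-1 fluorescence as compound displaces dye from 1x1 AA loop RNA; 0% = DMSO only wells and 100% = 100 µM mitoxantrone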
dCAG dye counter: displacement of TO-PRO-1 from CAG DNA duplex, counter-screen for rCAG RNA repeat binder project, biochemical, fluorescence, TO-PRO-1 dye, d(CAG) DNA oligo | shares compounds with rCAG binder | d(CAG) DNA oligo TO-PRO-1 dye displacement | inhibition, % at 3 µM | hit rate 94% among 4,300;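 active = inhibition above its plate's cutoff, the mean test-well inhibition plus 3 SD, cut at about 4.8% in these data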;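 also: 0% = DNA dye mix with DMSO and 100% = 100 µM mitoxantrone; hits displace the dye from DNA and so lower well fluorescence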
PRMT1 inh conf: PRMT1 methyltransferase inhibitors, confirmation, biochemical, fluorescence polarization, triplicate | shares compounds with PRMT1 inh | inhibition, % at 2.79 µM | AID 687036, 2013 | recombinant His-PRMT1, activity-based probe fluorescence polarization | hit rate 42% among 3,300;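 active = mean inhibition across replicates above the hit cutoff derived for the earlier primary screen, cut at about 22% in these data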
UHRF1 ctr MBD2: UHRF1 methylated DNA binding inhibitors, counter-screen for MBD2 inhibitor project, biochemical, TR-FRET, human UHRF1 | hit rate 25% among 1,000 | inhibition, % at 4.4 µM | UHRF1 binding to methylated oligonucleotide | AID 720530, 2013 | shares compounds with MBD2 DNA inh;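 also: UHRF1 SRA domain binding a labeled hemimethylated CpG hairpin DNA; 0% = vehicle only and 100% = reference inhibitor with vehicle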
MBD2 confirm: inhibitors of MBD2 binding to methylated DNA, confirmation, biochemical, TR-FRET, DNA-binding domain, human; shares compounds with MBD2 DNA inh; inhibition, % at 4.4 µM; TR-FRET MBD2-DBD binding to methylated oligonucleotide; AID 720531, 2013; hit rate 26% among 1,000; in the data active = inhibition above about 14%
* marks the source's active call; other numbers are inactive results; / = not tested or not shown. Only some compounds are listed: those with a hit (about 4.1% of all), similar ones and a draw of the others. Rule as the data show it, unless noted: active = inhibition above about 21%; inactive = the rest.

SMILES	UHRF1 MBD2 ctr	ABHD5-PLIN5 inh	PRMT1 inh	rCAG binder	MBD2 DNA inh	LEDGF integ inh	rCAG bind conf	dCAG dye counter	PRMT1 inh conf	others
O=C(O)c1ccc(-n2cccc2/C=N\NC(=O)c2cc3cc(Br)ccc3o2)cc1	61.6*	0.7	3.9	49.7*	32.8*	7.2	46.3*	14.8*	/	UHRF1 ctr MBD2=65.6*;MBD2 confirm=40.8*
Cc1cc(C(=O)NC2CCC(C)CC2)c(C)o1 (configuration not stated)	0.3	0.2	-0.1	-2.2	1.2	-4.3	/	/	/
CCN(CCNS(=O)(=O)c1ccc2c(c1)oc(=O)n2C)c1ccccc1	0.2	0.6	1.5	3.4	0.4	1.1	/	/	/
COc1ccccc1NC(=O)CSc1sc2c(O)cc(=O)[nH]c2c1C#N	14.8	-3.7	26.6*	52.2*	4.7	2.5	17.9	8.2*	16.1
COc1ccc(C2CC(=O)N3CN(c4ccc(C)c(Cl)c4)CSC3=C2C#N)cc1 (configuration not stated)	-0.6	-23.1	44.0*	38.5*	3.3	4.8	13.9	8.3*	59.1*
[N-]=C=C1C(=S)NC(=O)[C@H]([n+]2ccccc2)[C@H]1c1ccc(Cl)cc1	-1.3	-12.7	25.4*	43.6*	-4.7	-0.8	64.0*	27.7*	31.6*
CCOc1c(N2CC(C)OC(C)C2)c(=O)c1=O (configuration not stated)	3.0	-1.2	4.6	-2.8	2.0	-2.1	/	/	/
CC(=O)Nc1ccc(S(=O)(=O)CC(=O)CS(=O)(=O)c2ccc(NC(C)=O)cc2)cc1	0.7	8.2	9.1	39.1*	14.3*	-1.9	7.5	3.9	/	UHRF1 ctr MBD2=5.5;MBD2 confirm=-0.6
CC(c1c[nH]c2ccccc12)c1cn(C)c2ccccc12 (configuration not stated)	-1.4	/	4.9	4.7	-6.0	1.8	/	/	/
NC(=O)C1CCCN(C(=O)c2ccc3c(c2)NC(=O)CS3)C1 (configuration not stated)	-1.0	-1.5	0.2	1.3	-0.1	0.7	/	/	/
O=c1nc2s/c(=C\c3ccc(-c4ccccc4[N+](=O)[O-])o3)c(=O)n2nc1-c1ccccc1	-12.2	-6.1	59.2*	46.3*	-2.3	0.8	51.3*	25.4*	6.8
O=C(O)c1cc(NS(=O)(=O)c2ccc(F)cc2)cc(NS(=O)(=O)c2ccc(F)cc2)c1	-2.3	-3.3	0.0	24.7	4.1	-0.2	/	/	/
O=C1c2ccccc2C(=O)c2c(O)c(O)cc(O)c21	5.0	10.5	26.7*	42.1*	-0.5	0.8	59.6*	32.5*	20.6
O=C(NC1CCCC1)C1(C(=O)C2CC2)CC(c2ccccc2C(F)(F)F)=NO1 (configuration not stated)	4.2	/	-5.1	-0.9	-5.7	5.3	/	/	/
Cc1ccc(NCN2C(=O)c3ccccc3C2=O)c(C)n1	-0.9	/	2.9	-0.1	7.6	-3.1	/	/	/
Cc1ccc2c(nc3s/c(=C\c4ccc(-c5ccccc5C(=O)O)o4)c(=O)n32)c1C	34.3*	0.9	29.0*	53.5*	14.8*	10.6	89.4*	75.5*	2.8	UHRF1 ctr MBD2=14.9;MBD2 confirm=5.1
NC(=Nc1cccc(F)c1)NC(=O)OCc1ccccc1	0.4	/	2.6	-1.4	-0.8	3.1	/	/	/
Cc1ccc2[nH]c(=O)c(CN(CCc3ccccc3)C(c3nnnn3Cc3ccco3)C(C)C)cc2c1 (configuration not stated)	-3.8	8.8	27.0*	37.2*	-3.0	10.1	11.7	8.1*	11.8
O=C(O)c1ccc(NNC(=S)Nc2cc(C(F)(F)F)ccc2Cl)cc1	0.0	-24.9	26.6*	39.4*	-4.5	-0.3	14.6	4.7*	11.6
O=c1c(O)cccc2cc(O)c(O)c(O)c12	93.7*	8.2	42.5*	51.0*	86.9*	88.3*	78.4*	47.8*	/	UHRF1 ctr MBD2=94.5*;MBD2 confirm=91.0*
Cc1onc(-c2ccc(Cl)cc2)c1-c1ccn(S(=O)(=O)c2cccc(Cl)c2)n1	5.8	/	-5.4	3.8	-1.8	9.7	/	/	/
COc1ccc(-c2noc(C3CCCN(C(=O)Nc4cc(C)cc(C)c4)C3)n2)cc1 (configuration not stated)	4.2	/	-2.9	1.5	-4.2	0.0	/	/	/
CN(C)CCNC(=O)C(c1ccccc1)c1ccccc1	-2.2	-8.2	-5.7	-1.4	-1.7	4.7	/	/	/
COCCN1C(=O)Cc2c1nc(N)c1c(N)nc(N3CCN(c4ccc(F)cc4)CC3)c(C#N)c21	-6.8	10.2	27.5*	37.6*	-0.3	0.8	21.8	14.8*	15.2
Cc1nnc(NC(=O)CC(C)c2ccccc2)s1 (configuration not stated)	0.7	1.9	0.8	-6.0	1.8	-2.4	/	/	/
COC(=O)c1ccc(C(=O)OC)c(NC(=O)Cc2cccs2)c1	20.0	3.1	-1.1	38.7*	16.2*	1.3	23.2	17.4*	/	UHRF1 ctr MBD2=21.6*;MBD2 confirm=15.4*
Nc1nc(-c2cc(O)ccc2[N+](=O)[O-])cc(-c2ccccc2)c1[N+](=O)[O-]	9.9	1.4	27.4*	56.5*	-0.7	2.4	44.2*	24.4*	17.7
Cc1cc2nc(-c3ccco3)c(Cc3ccccc3C(F)(F)F)n2c(C)c1Br	-1.6	39.8*	35.7*	47.1*	0.6	0.4	36.8*	13.9*	17.0
